Rows were chosen to be rich in hits. Some 31% of all compounds tested hit in one or more screens of this group.
CYP2C19 inh: inhibitors of human CYP2C19; CYP2C19 Supersomes, luciferin-H EGE luminescence, 30 min; inhibition, % at 5 µM; actives 21% (n = 96,000); P33261;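 active = CYP2C19 inhibition above a set limit at 5 µM in the primary screen, cut at about 50% in these data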;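 note: plate controls were negative control wells for no effect and 2.5 mM tranylcypromine positive control for full effect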
Target sequence (P33261 whole entry, looked up): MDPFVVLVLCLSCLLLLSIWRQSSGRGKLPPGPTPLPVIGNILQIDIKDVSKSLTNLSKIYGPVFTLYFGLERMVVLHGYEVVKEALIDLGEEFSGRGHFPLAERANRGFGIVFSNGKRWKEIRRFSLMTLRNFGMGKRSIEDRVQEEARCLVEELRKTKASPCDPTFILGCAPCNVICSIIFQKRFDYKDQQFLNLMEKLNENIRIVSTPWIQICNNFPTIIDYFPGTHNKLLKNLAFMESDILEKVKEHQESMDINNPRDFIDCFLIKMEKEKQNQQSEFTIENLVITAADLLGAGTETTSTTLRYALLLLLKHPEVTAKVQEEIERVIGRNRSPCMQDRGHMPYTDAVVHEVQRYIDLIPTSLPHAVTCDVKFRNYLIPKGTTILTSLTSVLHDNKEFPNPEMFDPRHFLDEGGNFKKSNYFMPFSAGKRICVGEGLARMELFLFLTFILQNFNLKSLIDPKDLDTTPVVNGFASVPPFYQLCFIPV
PLAP act: activates human placental alkaline phosphatase; actives 1.2% (n = 96,000); activation fold at 20 µM; purified PLAP enzyme, luminescent substrate read-out; active compounds read high; P05187; in the data active = activation fold above about 2
CYP2C9 activ: CYP2C9 (human) activation. actives 1.4% (n = 96,000). recombinant CYP2C9, luciferin-H conversion, luminescence; active compounds read high; factor 1 = untreated enzyme, 0 = blocked. activation factor at 5 µM. P11712;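 active = activation factor of 2 or more for CYP2C9 at a 5 µM dose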;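 note: 0 = sulfaphenazole-blocked wells and 1 = vehicle-only wells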
CYP2C9 inh: blocks human cytochrome P450 2C9; CYP2C9 Supersomes, luciferin-H conversion, luminescence; inhibition, % at 5 µM; actives 20% (n = 96,000); AID 777;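 active = blocking of liver enzyme CYP2C9 beyond about 50% at 5 µM, limit read from the data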
CYP2C19 activ: cytochrome P450 2C19 (human) activation; P33261; recombinant CYP2C19, luciferin-H EGE luminescence; active compounds read high; 0 = fully inhibited enzyme, 1 = untreated enzyme; AID 1025; activation factor at 5 µM; 96,000 tested, under 10 active;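 active = activation factor of at least 2 at 5 µM in the primary screen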;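 note: 0 = wells with 2.5 mM tranylcypromine and 1 = vehicle-only wells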
Numbers without * were called inactive; nt = no result given.

SMILES | CYP2C19 inh | PLAP act | CYP2C9 activ | CYP2C9 inh | CYP2C19 activ
CCOc1ccccc1N1CCN(S(=O)(=O)c2cccs2)CC1 | 93* | 1.2 | 0.1 | 91* | 0.1
COc1cc2c(=O)n(CC3CCCO3)c(=O)n(CC(=O)Nc3ccc(F)cc3F)c2cc1OC (centres undefined) | 15 | 1.3 | 0.6 | 44 | 0.9
CC(C)CCNC(=O)CN(CCN1CCOCC1)C(=O)Cn1nnc(-c2ccc(F)cc2)n1 | 27 | 1.3 | 0.9 | 12 | 0.7
CCOc1ccccc1NS(=O)(=O)c1ccc(Br)s1 | 95* | 1 | 0.7 | 26 | 0.1
O=C(COc1cccc2ccccc12)N1CCN(c2ccccn2)CC1 | 95* | 1.5 | 2.3* | -125 | 0
COc1cccc(N2CC(C(=O)Nc3ccc(C(=O)OC(C)C)cc3)CC2=O)c1 (centres undefined) | 51* | 1.1 | 0.3 | 71* | 0.5
CCC(C)(C)n1nnnc1C(c1cc2cc(OC)c(OC)cc2[nH]c1=O)N1CCc2ccccc21 (centres undefined) | 46 | 1.7 | 0.2 | 77* | 0.5
Cn1cc(SCC(=O)NCc2ccc3c(c2)OCO3)c2ccccc21 | 100* | 0.8 | 0.3 | 69* | 0
O=C(Nc1cccc2nsnc12)c1ccc(-c2ccc(Br)cc2)o1 | -8 | 0.9 | 1 | -2 | 1.1
COc1ccc(C2C(C#N)=C(C)NC3=C2C(=O)c2ccccc23)cc1 (centres undefined) | 11 | 1.1 | 0.9 | 13 | 0.9
CCOC(=O)c1c(NC(=S)NC(=O)c2cnn(CC)c2)sc2c1CCC(C)C2 (centres undefined) | -9 | 0.9 | 0.9 | 5 | 1.1
O=C(CSc1nnc(CCc2nc3ccccc3[nH]2)n1-c1ccccc1)NCc1ccco1 | 31 | 2* | 0.2 | 75* | 0.7
CC1=CC(C)(C)N2C(=O)C3(C(C#N)=C(N)Oc4cc(O)ccc43)c3c(C)c(C)cc1c32 (centres undefined) | 89* | 1.3 | 0.1 | 94* | 0.1
CC(=O)CC(C)=NCCN=C(C)CC(C)=O | -11 | 1.1 | 1.1 | -8 | 1.1
CCCCCCCCn1c(N2CCN(c3cccc(Cl)c3)CC2)nc2c1c(=O)[nH]c(=O)n2C | 15 | 1.7 | 0.5 | 52* | 0.9
O=C(O)Cn1c(=O)cnc2ccccc21 | -21 | 0.8 | 0.9 | 10 | 1.2
N#Cc1c(-c2ccc(F)cc2)nc2n(c1=O)CCS2 | 19 | 0.7 | 1 | -3 | 0.8
CCOc1ccc(N=Nc2c(=O)[nH]n3c(=O)cc(C)[nH]c23)cc1 | 63* | 1.5 | 0.7 | 31 | 0.4
COc1ccc(N(CC(O)Cn2nnc3ccccc32)S(=O)(=O)c2ccc(C)cc2)cc1 (centres undefined) | 86* | 1.7 | 0.3 | 69* | 0.1
COC(=O)C1=C(O)/C(=C\c2ccc(O)c(OC)c2)N=C1C | 15 | 0.4 | 0.8 | 23 | 0.8
CC(C)C12CN3CC(C(C)C)(CN(C1)C31C(=O)Nc3ccccc31)C2=O (centres undefined) | -16 | 0.9 | 1.1 | -14 | 1.2
CCCCn1c(=O)c2c(c3ccccc31)OCC(=O)N2 | 6 | 1 | 1.1 | -12 | 0.9
COC(=O)c1ccc2c(=O)n(CCO)c(=S)[nH]c2c1 | -8 | 0.9 | 0.9 | 5 | 1.1
COc1ccc(N2CCN(C(=O)c3ccc(-n4nc(C)cc4C)cc3)CC2)cc1 | 33 | 1.4 | 0.7 | 33 | 0.7
CCc1nc2c(nnn2Cc2ccc(F)cc2)c(=O)[nH]1 | 88* | 1.3 | 0.9 | 10 | 0.1
SMILES | CYP2C19 inh | PLAP act | CYP2C9 activ | CYP2C9 inh | CYP2C19 activ
CCOC(=O)C1=NN(c2ccc(C)cc2)C2(S1)SC(C(C)=O)=C(C)N2c1ccccc1 (centres undefined) | 39 | 1.2 | 0.5 | 54* | 0.6
CCOC(=O)c1c(C)[nH]c(C(=O)CN2C(=O)NC(C)(c3ccc(C)cc3)C2=O)c1C (centres undefined) | 83* | 1.3 | 0.3 | 75* | 0.2
Cc1ccc(NC(=O)C(c2ccc(Cl)cc2)N2CCCCC2)cc1 (centres undefined) | 32 | 1.1 | 0.7 | 27 | 0.7
CC(C(=O)OCC(=O)Nc1ccc2c(c1)OCO2)N1C(=O)c2ccccc2C1=O (centres undefined) | 74* | 1.1 | 0.3 | 68* | 0.3
Cc1nnc(Oc2ccccc2)c2ccccc12 | 17 | 0.9 | 0.8 | 22 | 0.8
CCc1ccccc1NC(=O)C1CC(c2ccc(F)cc2)=NO1 (centres undefined) | 83* | 0.8 | 1.4 | -40 | 0.2
COc1ccc(S(=O)(=O)N2CCN(c3ccc4nnc(-c5ccccc5)n4n3)CC2)cc1 | 76* | 1.7 | 0.1 | 87* | 0.2
COc1cccc(N(C(=O)Cn2nnc3ccccc32)C(C(=O)NCc2ccco2)c2cccnc2)c1 (centres undefined) | 79* | 1.4 | 0.7 | 32 | 0.2
COC(=O)CSC1=C(C#N)C(c2ccc(Cl)cc2)C(C(=O)OC)C(=O)N1 (centres undefined) | 61* | 1 | 0.6 | 44 | 0.4
C/C=C/c1ccccc1OCc1ccc(C(=O)OC)o1 | 27 | 0.9 | 0.8 | 22 | 0.7
Cc1cccc(Nc2nc(N)nc(CN3CCN(c4ccc(F)cc4)CC3)n2)c1 | 55* | 1.1 | 0.4 | 59* | 0.4
CCCc1cc2c(cc1NC(=O)c1ccc(Br)cc1)OCO2 | 87* | 1.1 | 0.9 | 11 | 0.1
CCOC(=O)NC(Nc1nnc(C)s1)(C(=O)OCC)C(F)(F)F (centres undefined) | 1 | 1 | 1 | 0 | 1
CC1(C)OC(=O)C2(Cc3ccccc3N3CCCCC32)C(=O)O1 (centres undefined) | 61* | 1 | 0.9 | 13 | 0.4
COc1ccccc1NC(=O)CCN1CCN(CCC(=O)Nc2ccccc2OC)CC1 | 22 | 1.2 | 0.8 | 16 | 0.8
COC(=O)c1ccc(CSc2nc3scc(-c4cccs4)c3c(=O)[nH]2)o1 | 24 | 1.5 | 0.4 | 57* | 0.8
CCCCSc1nnc(-c2c[nH]c3ccccc23)n1C | 56* | 0.9 | 1 | -1 | 0.4
COc1ccc(-n2nnnc2-c2cnc(N3CCCC3)nc2C(F)(F)F)cc1 | 88* | 1.1 | 0.4 | 64* | 0.1
COc1ccccc1N1CCN(C(=O)CSc2ccccc2)CC1 | 44 | 1.3 | 0.5 | 46 | 0.6
CCCNC(=O)C(NS(=O)(=O)c1ccc2c(c1)c(=O)n(C)c(=O)n2C)c1ccccc1 (centres undefined) | 17 | 1.1 | 0.8 | 20 | 0.8
Nc1cccnc1Sc1cc(Cl)c(Cl)cc1Cl | 15 | 1 | 0.9 | 14 | 0.8
CN(C)/C=C(\C#N)c1nc2ccccc2[nH]1 | -10 | 0.8 | 1.1 | -12 | 1.1
CCOc1ncccc1C(=O)OCC(=O)Nc1cc(C(=O)OC)ccc1C(=O)OC | -2 | 0.9 | 0.8 | 16 | 1
COc1cccc(-c2nc(-c3ccccc3)no2)c1 | 2 | 0.9 | 1 | -3 | 1

Compound activity as filed in PubChem.
